Values joined by “and” are separate entries in the source; they are usually repeats but may differ in a detail not shown here. Equal entries are not always repeated. Structures can show the parent of a compound that is named as a salt.
Columns and labels:
Assay in all cases: cell viability relative to vehicle control; higher = less cytotoxic
Conditions in all cases: 10 µM
K562 = test system: K562
In short: (§1)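 CRISPR-edited mutant clones and isogenic wild-type clones from four leukaemia lines were screened against Selleck bioactive, kinase and epigenetic probe libraries, with identity-inconsistent compounds excluded. Each compound was acoustically dispensed at a single 10 µM dose into 384-well plates holding 2000 cells in 50 µL medium per well. After 48 h the supernatant was removed and CellTiter-Glo luminescence was read. Viability was expressed as percent of the on-plate vehicle control and analysed in Genedata Screener.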

MARIMO = test system: MARIMO
In short: as §1

MOLM14 = test system: MOLM14
In short: as §1

OCI-AML2 = test system: OCI-AML2
In short: as §1

Row | Structure (SMILES) | cell viability (K562; SRSF2 genotype: SRSF2 P95H/wt) | cell viability (K562; SRSF2 genotype: SRSF2 wt/wt) | cell viability (MARIMO; SRSF2 genotype: SRSF2 P95H/wt) | cell viability (MARIMO; SRSF2 genotype: SRSF2 wt/wt) | cell viability (MOLM14; SRSF2 genotype: SRSF2 P95H/wt) | cell viability (MOLM14; SRSF2 genotype: SRSF2 wt/wt) | cell viability (OCI-AML2; SRSF2 genotype: P95H/wt) | cell viability (OCI-AML2; SRSF2 genotype: wt/wt)
1 | CCCCOc1ccc(C(=O)Nc2ccc(F)cc2F)cc1 | 91% and 91.9% | 91.8% | 75.4% | 88.6% | 100% | 110% | 85.7% | 92.8%
2 | CC[C@H](Nc1ncnc2[nH]cnc12)c1oc2ccccc2c(=O)c1-c1cccc(F)c1 [Tenalisib (RP6530)] | 101% and 96% | 98.2% | 95.2% | 100% | 82.4% | 84.4% | 84.8% | 87.5%
3 | C=CCc1ccc(OC(C)=O)c(OC)c1 [Eugenyl acetate] | 85.8% and 88% | 86% | 89.7% | 90.4% | 93.2% | 90.1% | 91.1% | 91.6%
4 | CNC(=O)c1cc(Oc2ccc(NC(=O)Nc3cc(C(C)(C)C)nn3-c3ccc4ncccc4c3)c(F)c2)ccn1 [DCC-2036 (Rebastinib)] | 28.3% and 35.4% | 27.5% | 11.8% | 4.62% | 1.63% | 1.54% | 3.03% | 14%
5 | CCCNCC(O)COc1ccccc1C(=O)CCc1ccccc1 (configuration not stated) [Propafenone HCl] | 78.7% and 84.2% | 79.2% | 66.1% | 70.5% | 73.2% | 81.2% | 68.3% | 68%
6 | CN(C)CC[C@H](CSc1ccccc1)Nc1ccc(S(=O)(=O)NC(=O)c2ccc(N3CCN(Cc4ccccc4-c4ccc(Cl)cc4)CC3)cc2)cc1[N+](=O)[O-] | 49.5% and 28.1% | 72.7% | 0.46% | 1.66% | 0.15% | 2% | 0.19% | 3.31%
7 | COc1cc(Nc2ncc(F)c(Nc3ccc4c(n3)N(COP(=O)(O)O)C(=O)C(C)(C)O4)n2)cc(OC)c1OC | 97.6% and 98.5% | 97.5% | 107% | 114% | 8.88% | 11.4% | 26.3% | 37%
8 | O=C(NC1CCN(CCCCC2(C(=O)NCC(F)(F)F)c3ccccc3-c3ccccc32)CC1)c1ccccc1-c1ccc(C(F)(F)F)cc1 [Lomitapide] | 0.51% and 0.47% | 0.4% | 0.42% | 0.43% | 0.37% | 0.37% | 0.35% | 0.46%
9 | C[C@@H](O[C@H]1OCCN(Cc2nn(P(=O)(O)O)c(=O)[nH]2)[C@H]1c1ccc(F)cc1)c1cc(C(F)(F)F)cc(C(F)(F)F)c1 [Fosaprepitant dimeglumine salt] | 52.4% and 55.7% | 57% | 53.1% | 52.6% | 60.9% | 65% | 52.4% | 58%
10 | CC(C)(C)c1cc(NC(=O)Nc2ccc(Oc3ccnc4[nH]c(=O)cnc34)cc2F)n(-c2ccccc2)n1 | 30% and 44% | 25.7% | 14.6% | 9.05% | 7.07% | 2.65% | 6.64% | 15.8%
11 | Nc1cc[nH]c(=O)n1 [Cytosine] | 102% and 93.8% | 99.5% | 102% | 110% | 107% | 104% | 102% | 107%
12 | COc1cc(C)c2c(=O)c(-c3ccccc3)coc2c1 [5-Methyl-7-methoxyisoflavone] | 101% and 95.6% | 92.2% | 85.2% | 90.2% | 97.1% | 92.6% | 93.4% | 88.4%
13 | CO[C@H]1/C=C\C=C(/C)C(=O)NC2=CC(=O)C(NCCN(C)C)=C(C[C@@H](C)C[C@H](OC)[C@H](O)[C@@H](C)/C=C(\C)[C@@H]1OC(N)=O)C2=O [17-DMAG HCl (Alvespimycin)] | 14% and 15.5% | 24% | 28.1% | 22.5% | 0.45% | 0.4% | 3.25% | 12%
14 | COc1cc2c(cc1OC)CN(CCc1ccc(NC(=O)c3cc(OC)c(OC)cc3NC(=O)c3cnc4ccccc4c3)cc1)CC2 [Tariquidar] | 94.6% and 105% | 96.9% | 95.3% | 105% | 93.5% | 95.7% | 96.4% | 100%
15 | C[C@@H]1Cc2c([nH]c3ccccc23)[C@@H](c2c(F)cc(/C=C/C(=O)O)cc2F)N1CC(C)(C)F | 106% and 105% | 108% | 107% | 104% | 101% | 97.4% | 117% | 107%
16 | CC(=O)c1ccc(O)cc1O [2,4-Dihydroxyacetophenone] | 100% and 87% | 86.2% | 93.5% | 99.8% | 96% | 94.1% | 92.3% | 94.8%
17 | CCn1c(C(=O)N(C2CC2)C2CC2)cc2c3c(ncn3C)c(Nc3cc(C)n(C)n3)nc21 | 103% | 108% | 108% | 102% | 41.6% | 38.5% | 43% | 57.1%
18 | CC1(C)C2CCC1(C)C(O)C2 (configuration not stated) [Borneol] | 101% and 89.9% | 94.2% | 89.7% | 99.5% | 97.5% | 99.5% | 87.9% | 105%
19 | CC1(C)CCCC2(C)C1CCC1(C)OCCC12 (single isomer, unassigned; (-)) [(-)-Ambroxide] | 94.6% and 94.5% | 99.7% | 97.9% | 101% | 95.9% | 96.4% | 98% | 103%

From the supplement of paper PMC10981050
